# Source: PubChem BioAssay (NCATS)
# Where “and” joins values, the source holds several entries; their conditions need not be identical. Equal values may be shown once. Inconclusive results are not listed. Entries that show only a call come without a potency. Calls of active or inactive are those of the source. Unless noted, the call rests on the fitted dose curve.
# Experiments:
# [1] = qHTS assay for small molecule antagonists of peroxisome proliferator-activated receptor delta signaling (AID 588535; active means well fitted inhibition curve with a large enough effect in the signal ratio, with a control signal flat, not every such curve was filed as active; the % refers to the signal ratio;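 on max response: cells co-treated with a PPAR-delta agonist as stimulator during compound exposure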); conditions: HEK293T PPARd-UAS-bla, beta-lactamase FRET ratio, 18 h; 460 nm channel
# How it was run: (§1)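 Cell-based beta-lactamase assay in antagonist mode: 4000 HEK293T PPAR-delta-UAS-bla cells per well, 5 hr preincubation then 18 hr compound incubation at 37 C. IC50 obtained by Hill equation fitting.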
# [2] = target: Peroxisome proliferator-activated receptor delta (Homo sapiens) (UniProt Q03181); experiment: as above; conditions: HEK293T PPARd-UAS-bla, beta-lactamase FRET ratio, 18 h; series mostly up to 76.7 µM
# Sequence of Peroxisome proliferator-activated receptor delta (Homo sapiens) (Q03181 whole entry, looked up): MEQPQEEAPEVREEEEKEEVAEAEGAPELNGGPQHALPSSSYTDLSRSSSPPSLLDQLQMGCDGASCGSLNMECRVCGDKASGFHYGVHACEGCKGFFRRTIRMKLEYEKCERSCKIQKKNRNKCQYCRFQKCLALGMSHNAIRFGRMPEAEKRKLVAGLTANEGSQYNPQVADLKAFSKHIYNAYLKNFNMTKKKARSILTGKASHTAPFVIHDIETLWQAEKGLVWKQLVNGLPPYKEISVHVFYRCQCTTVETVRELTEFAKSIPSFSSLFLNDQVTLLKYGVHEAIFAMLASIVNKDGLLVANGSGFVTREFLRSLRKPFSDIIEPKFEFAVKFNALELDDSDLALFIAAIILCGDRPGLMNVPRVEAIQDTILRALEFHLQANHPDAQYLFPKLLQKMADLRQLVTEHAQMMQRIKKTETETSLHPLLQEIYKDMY
# How it was run: as §1
# [3] = target: Voltage-gated inwardly rectifying potassium channel KCNH2 (Homo sapiens) (UniProt Q12809); experiment: qHTS Assay for Small Molecule Inhibitors of the Human hERG Channel Activity (AID 588834; active means well fitted curve in the direction sought with a large enough effect; an effect the other way counts as inactive or inconclusive;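 further: top concentration of the series differs between compounds; lower thallium flux fluorescence means stronger hERG block; nearly all actives have a fitted effect of over 50% in size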); conditions: U2OS BacMam hERG, FluxOR thallium flux fluorescence; series mostly up to 92.2 µM
# Sequence of Voltage-gated inwardly rectifying potassium channel KCNH2 (Homo sapiens) (Q12809 whole entry, looked up): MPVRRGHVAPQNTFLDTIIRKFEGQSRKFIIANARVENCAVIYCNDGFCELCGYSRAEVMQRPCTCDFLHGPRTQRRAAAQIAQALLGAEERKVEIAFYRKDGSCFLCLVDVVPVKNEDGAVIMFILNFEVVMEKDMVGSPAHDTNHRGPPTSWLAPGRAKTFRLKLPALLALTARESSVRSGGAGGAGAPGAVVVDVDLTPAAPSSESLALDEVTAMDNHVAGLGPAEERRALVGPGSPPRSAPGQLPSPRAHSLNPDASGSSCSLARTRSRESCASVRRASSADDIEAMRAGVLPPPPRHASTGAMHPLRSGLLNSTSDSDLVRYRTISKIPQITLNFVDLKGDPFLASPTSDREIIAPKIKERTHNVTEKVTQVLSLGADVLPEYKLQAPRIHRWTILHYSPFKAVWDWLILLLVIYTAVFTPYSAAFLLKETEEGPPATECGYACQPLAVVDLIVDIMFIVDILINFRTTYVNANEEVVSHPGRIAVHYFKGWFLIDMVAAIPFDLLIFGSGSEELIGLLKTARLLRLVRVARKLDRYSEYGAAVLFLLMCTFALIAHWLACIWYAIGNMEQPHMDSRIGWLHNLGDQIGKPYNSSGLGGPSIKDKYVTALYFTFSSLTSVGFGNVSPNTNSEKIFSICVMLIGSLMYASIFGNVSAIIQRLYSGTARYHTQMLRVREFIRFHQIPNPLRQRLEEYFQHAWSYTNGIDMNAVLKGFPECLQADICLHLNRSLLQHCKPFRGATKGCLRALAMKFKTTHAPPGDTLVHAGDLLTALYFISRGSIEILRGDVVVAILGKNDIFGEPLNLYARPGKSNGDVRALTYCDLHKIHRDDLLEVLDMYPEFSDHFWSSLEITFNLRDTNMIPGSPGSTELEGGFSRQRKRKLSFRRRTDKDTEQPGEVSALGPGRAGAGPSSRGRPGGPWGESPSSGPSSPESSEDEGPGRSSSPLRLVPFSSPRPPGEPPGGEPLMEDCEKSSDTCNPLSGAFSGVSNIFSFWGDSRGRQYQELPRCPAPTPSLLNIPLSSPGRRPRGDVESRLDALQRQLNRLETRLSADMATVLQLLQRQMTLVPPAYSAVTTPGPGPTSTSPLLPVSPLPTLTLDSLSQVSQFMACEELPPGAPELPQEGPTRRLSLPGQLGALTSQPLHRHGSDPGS
# How it was run: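 Blockade is seen as reduced FluxOR thallium-flux fluorescence in U2OS cells expressing hERG from a BacMam construct, in Opti-MEM with 2% FCS. Concentration-response data fitted to the Hill equation for AC50.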
# [4] = qHTS assay for small molecule antagonists of the retinoid-related orphan receptor gamma (ROR-gamma) signaling pathway - cell viability counter screen (AID 720652; active means well fitted curve in the direction sought with a large enough effect in the repeat runs; an effect the other way counts as inactive or inconclusive;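 further: CHO reporter cells with doxycycline-induced ROR-gamma expression; compound exposure lasted 16 hr before ATP read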); conditions: RORgamma reporter cell line viability counter screen; series mostly up to 92.2 µM
# How it was run: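 Cytotoxicity is quantified via intracellular ATP (CellTiter-Glo luminescence) in doxycycline-induced CHO ROR response element-luciferase reporter cells treated with compound for 16 hr at 37 C, 5% CO2.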
# [5] = target: Peroxisome proliferator-activated receptor gamma (Homo sapiens) (UniProt P37231); experiment: qHTS assay for small molecule antagonists of peroxisome proliferator-activated receptor gamma signaling (AID 588537; active means well fitted inhibition curve with a large enough effect in the signal ratio, with a control signal flat, not every such curve was filed as active; the % refers to the signal ratio;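 further: reporter cells co-stimulated with 50 nM rosiglitazone agonist during compound treatment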); conditions: HEK293 PPARg-UAS-bla, beta-lactamase ratio, antagonist mode; series mostly up to 76.8 µM
# Sequence of Peroxisome proliferator-activated receptor gamma (Homo sapiens) (P37231 whole entry, looked up): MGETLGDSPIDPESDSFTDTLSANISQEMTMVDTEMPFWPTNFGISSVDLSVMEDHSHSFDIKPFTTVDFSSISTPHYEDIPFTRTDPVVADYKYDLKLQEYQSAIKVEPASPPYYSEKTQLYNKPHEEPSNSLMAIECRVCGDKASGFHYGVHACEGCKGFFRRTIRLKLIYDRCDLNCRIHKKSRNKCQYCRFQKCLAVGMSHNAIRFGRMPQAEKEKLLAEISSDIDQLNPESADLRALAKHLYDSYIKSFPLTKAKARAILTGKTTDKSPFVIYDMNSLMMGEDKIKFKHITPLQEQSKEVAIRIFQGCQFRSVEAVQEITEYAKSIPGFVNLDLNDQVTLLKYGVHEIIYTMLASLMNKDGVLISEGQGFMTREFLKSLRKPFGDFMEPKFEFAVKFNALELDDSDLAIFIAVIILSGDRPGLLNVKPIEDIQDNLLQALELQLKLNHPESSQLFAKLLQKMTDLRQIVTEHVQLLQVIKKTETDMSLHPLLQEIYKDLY
# How it was run: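 Inhibitors of agonist-stimulated UAS-bla reporter activity were sought in HEK293 cells; rosiglitazone (50 nM) defined full signal and DMSO baseline. Curves fitted to Hill model gave IC50 and efficacy.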
# [6] = target: Vitamin D3 receptor (Homo sapiens) (UniProt P11473); experiment: qHTS assay for small molecule antagonists of vitamin D receptor signaling (AID 588541); conditions: HEK293T VDR-UAS-bla, beta-lactamase ratio, antagonist mode; series mostly up to 76.7 µM;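 further: receptor activated by calcitriol during compound treatment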
# Sequence of Vitamin D3 receptor (Homo sapiens) (P11473 whole entry, looked up): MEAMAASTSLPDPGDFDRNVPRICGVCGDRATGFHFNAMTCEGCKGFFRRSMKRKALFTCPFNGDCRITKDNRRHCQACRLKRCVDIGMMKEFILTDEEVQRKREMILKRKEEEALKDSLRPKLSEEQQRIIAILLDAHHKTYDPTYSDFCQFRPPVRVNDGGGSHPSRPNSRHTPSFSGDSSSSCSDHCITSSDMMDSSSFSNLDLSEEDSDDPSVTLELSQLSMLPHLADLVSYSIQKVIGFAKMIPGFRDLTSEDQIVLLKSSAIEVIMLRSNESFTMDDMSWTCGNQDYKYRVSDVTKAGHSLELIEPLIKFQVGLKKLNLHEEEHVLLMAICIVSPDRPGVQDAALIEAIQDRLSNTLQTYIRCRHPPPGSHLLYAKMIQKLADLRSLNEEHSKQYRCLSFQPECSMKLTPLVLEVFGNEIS
# How it was run: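 Antagonist-mode beta-lactamase reporter assay: HEK293T VDR-UAS-bla cells were exposed to titrated compound alongside 1-alpha,25-dihydroxyvitamin D3 at 3 nM final for 16 h. Values were normalized to the 50 nM agonist control and DMSO basal, with IC50 and efficacy from Hill equation fits.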
# [7] = target: Vitamin D3 receptor (Homo sapiens) (UniProt P11473); experiment: qHTS assay for small molecule agonists of vitamin D receptor signaling (AID 588543); conditions: HEK293T VDR-UAS-bla, beta-lactamase ratio, 16 h; series mostly up to 76.8 µM
# How it was run: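 Measured: β-lactamase reporter activity (CCF4, 405 nm excitation, 460/530 nm emission) in HEK293T VDR-UAS-bla cells after 16 h compound exposure at 37 °C. Normalization against 50 nM 1α,25-dihydroxyvitamin D3 and DMSO; Hill-fit EC50.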
# [8] = qHTS assay for small molecule agonists of retinoid X receptor alpha signaling (AID 588544); conditions: HEK293T RXRa-UAS-bla, beta-lactamase reporter, 18 h; 530 nm emission
# [9] = target: Thyroid hormone receptor beta (Homo sapiens) (UniProt P10828); experiment: qHTS assay for small molecule agonists of thyroid hormone receptor beta signaling (AID 588545); conditions: TR-UAS-bla GripTite HEK 293, beta-lactamase ratio, agonist mode, 18 h; series mostly up to 76.7 µM
# Sequence of Thyroid hormone receptor beta (Homo sapiens) (P10828 whole entry, looked up): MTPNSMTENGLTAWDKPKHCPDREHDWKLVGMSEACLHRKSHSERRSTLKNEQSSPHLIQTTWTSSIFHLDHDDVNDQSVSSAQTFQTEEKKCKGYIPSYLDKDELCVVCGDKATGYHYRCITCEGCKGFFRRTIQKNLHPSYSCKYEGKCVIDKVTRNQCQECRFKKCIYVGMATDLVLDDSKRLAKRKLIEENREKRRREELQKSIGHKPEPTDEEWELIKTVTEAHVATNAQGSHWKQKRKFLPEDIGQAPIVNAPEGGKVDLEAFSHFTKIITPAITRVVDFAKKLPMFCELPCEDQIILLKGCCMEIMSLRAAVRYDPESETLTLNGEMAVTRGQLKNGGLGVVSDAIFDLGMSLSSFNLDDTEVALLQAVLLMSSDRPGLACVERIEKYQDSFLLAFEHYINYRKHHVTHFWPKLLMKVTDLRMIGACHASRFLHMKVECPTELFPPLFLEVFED
# How it was run: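 TR-UAS-bla-GripTite HEK 293 cells in medium with 2% charcoal/dextran FBS, 0.1 mM NEAA and 1 mM sodium pyruvate were treated with titrated compounds for 18 hrs at 37 C. Beta-lactamase reporter was read with CCF4 dye (ex 405, em 460/530 nm); EC50 from Hill fits.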
# [10] = qHTS assay for small molecule antagonists of retinoid X receptor alpha signaling (AID 588546; active means well fitted inhibition curve with a large enough effect in the signal ratio, with a control signal flat, not every such curve was filed as active; the % refers to the signal ratio;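 further: cells stimulated with 9-cis-retinoic acid as agonist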); conditions: HEK293T RXRa-UAS-bla, beta-lactamase ratio, antagonist mode; measured here: W530 green channel, cytotoxicity proxy
# How it was run: (§2)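 Beta-lactamase reporter inhibition, read as CCF4 fluorescence ratio (ex 405, em 460/530 nm) after 2 h at RT. HEK293T UAS-bla cells, 2500/well, were stimulated with 9-cis-RA at 500 or 100 nM final alongside test compound for 18 h at 37 C.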
# [11] = target: Retinoic acid receptor RXR-alpha (Homo sapiens) (UniProt P19793); experiment: as above; conditions: HEK293T RXRa-UAS-bla, beta-lactamase ratio, antagonist mode
# Sequence of Retinoic acid receptor RXR-alpha (Homo sapiens) (P19793 whole entry, looked up): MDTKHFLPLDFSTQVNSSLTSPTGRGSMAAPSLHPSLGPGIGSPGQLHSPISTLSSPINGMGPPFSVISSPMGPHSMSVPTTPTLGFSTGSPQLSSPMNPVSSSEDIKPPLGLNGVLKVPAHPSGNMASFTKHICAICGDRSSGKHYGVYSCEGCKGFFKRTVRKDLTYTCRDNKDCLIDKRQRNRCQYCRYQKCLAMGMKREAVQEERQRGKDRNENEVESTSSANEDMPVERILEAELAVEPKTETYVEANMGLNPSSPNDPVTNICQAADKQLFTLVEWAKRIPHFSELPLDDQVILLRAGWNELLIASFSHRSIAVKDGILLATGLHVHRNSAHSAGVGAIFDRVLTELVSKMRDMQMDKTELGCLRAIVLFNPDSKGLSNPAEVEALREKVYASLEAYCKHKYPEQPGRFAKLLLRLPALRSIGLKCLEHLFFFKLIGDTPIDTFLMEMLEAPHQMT
# How it was run: as §2
# [12] = qHTS assay for small molecule activators of the nuclear factor-kappa B (NF-kB) signaling pathway (AID 651749; active means well fitted activation curve with a large enough effect in the signal ratio; the % refers to the signal ratio); conditions: NF-kB-bla ME-180 cells, beta-lactamase FRET ratio, 16 h; activation: stronger effect = higher value
# How it was run: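 Stably transfected ME-180 line; NF-kB response element upstream of beta-lactamase. Treatment: compound or DMSO, 16 hr. Detection: fluorescent FRET substrate.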
# [13] = qHTS assay for environmental chemicals that activate the Aryl hydrocarbon Receptor (AhR) signaling pathway (AID 651777; active means well fitted curve in the direction sought with a large enough effect; an effect the other way counts as inactive or inconclusive; further: nearly all actives have a fitted effect of over 15% in size); conditions: 1A2-DRE human hepatoma cells, luciferase, 24 h; activation: stronger effect = higher value
# How it was run: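 Measured luciferase activity, read 30 min after One-Glo addition at room temperature, from human hepatoma cells bearing a dioxin response element–CYP1A2 promoter reporter and exposed to compound for 24 hr at 37 C.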
# [14] = target: Peroxisome proliferator-activated receptor alpha (Homo sapiens) (UniProt Q07869); experiment: qHTS assay for small molecule agonists of the peroxisome proliferator-activated receptor alpha (PPARalpha) signaling pathway (AID 651778; active means well fitted curve in the direction sought with a large enough effect; an effect the other way counts as inactive or inconclusive); conditions: PathHunter PPARalpha complementation, chemiluminescence, 6 h; max response: stronger effect = higher value
# Sequence of Peroxisome proliferator-activated receptor alpha (Homo sapiens) (Q07869 whole entry, looked up): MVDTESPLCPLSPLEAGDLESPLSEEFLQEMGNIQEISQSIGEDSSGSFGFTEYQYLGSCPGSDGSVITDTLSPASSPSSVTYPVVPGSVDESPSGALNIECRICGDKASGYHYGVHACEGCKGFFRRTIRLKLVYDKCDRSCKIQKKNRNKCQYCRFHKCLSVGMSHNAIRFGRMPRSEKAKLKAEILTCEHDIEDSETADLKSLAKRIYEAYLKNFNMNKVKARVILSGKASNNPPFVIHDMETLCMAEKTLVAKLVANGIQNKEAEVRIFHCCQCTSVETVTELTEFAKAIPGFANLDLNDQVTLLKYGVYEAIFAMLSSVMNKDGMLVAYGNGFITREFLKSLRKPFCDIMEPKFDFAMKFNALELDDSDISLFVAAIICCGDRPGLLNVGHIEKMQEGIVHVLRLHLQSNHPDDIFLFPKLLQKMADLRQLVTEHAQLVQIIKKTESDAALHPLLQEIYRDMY
# How it was run: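 Chemiluminescence from complemented enzyme reported PPARalpha activation in cells after 6 hr of compound treatment at 37 C. The detection reagent was incubated for 60 min at room temperature, and compounds were scored as agonists.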
# [15] = qHTS assay for small molecule agonists of the antioxidant response element (ARE) signaling pathway measured by Nrf2-dependant transcriptional activity (AID 720636; active means well fitted curve in the direction sought with a large enough effect in the repeat runs; an effect the other way counts as inactive or inconclusive;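 further: HepG2 cells with an ARE-driven luciferase reporter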); conditions: ARE-luc HepG2, Nrf2 luciferase reporter, 16 h; series mostly up to 92.4 µM
# How it was run: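 In HepG2 cells engineered with an Nrf2-responsive luciferase gene, ARE induction was quantified as luminescence after 16 hr compound treatment at 37 C.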
# [16] = qHTS assay for small molecule agonists of the antioxidant response element (ARE) signaling pathway measured by Nrf2-dependant transcriptional activity - cell viability counter screen (AID 720653; active means well fitted curve in the direction sought with a large enough effect in the repeat runs; an effect the other way counts as inactive or inconclusive); conditions: ARE-bla HepG2 viability, CellTiter-Glo ATP luminescence, 16 h; max response: stronger effect = lower value
# How it was run: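 Cytotoxicity counter screen: intracellular ATP quantified by CellTiter-Glo luminescence in the same ARE-bla HepG2 plates, after 16 h compound exposure and a 2 h beta-lactamase substrate step.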
# [17] = qHTS assay for cell viability of the p53RE-bla HCT-116 cell line (AID 743292; active means well fitted curve in the direction sought with a large enough effect; an effect the other way counts as inactive or inconclusive; further: nearly all actives have a fitted effect of over 55% in size); conditions: p53RE-bla HCT-116 viability, ATP luminescence, 16 h; series mostly up to 95 µM
# How it was run: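 Intracellular ATP of p53RE-bla HCT-116 cells measured by luciferase luminescence following 16 h compound incubation at 37 C; DMSO-only wells served as vehicle controls.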
# [18] = target: Luciferin 4-monooxygenase (Photinus pyralis) (UniProt P08659); experiment: Biochemical firefly luciferase enzyme assay for NPC (AID 624030; active means well fitted curve in the direction sought with a large enough effect; an effect the other way counts as inactive or inconclusive;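 further: purified P. pyralis luciferase at 10 nM with luciferin and ATP substrate; nearly all actives have a fitted effect of over 70% in size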); conditions: purified P. pyralis luciferase, luminescence, 5 min; series mostly up to 58.6 µM
# How it was run: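 Direct inhibition of firefly luciferase enzyme (10 nM final, 50 mM Tris Acetate) assessed by luminescence within 5 minutes. Percent activity scaled between DMSO and PTC124 positive control, with concentration-effect curves classified by fit quality and response.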
# [19] = target: Bile acid receptor (Homo sapiens) (UniProt Q96RI1); experiment: qHTS assay for small molecule agonists of farnesoid X receptor signaling (AID 588527); conditions: HEK293T FXR-UAS-bla, beta-lactamase ratio, 16 h; activation: stronger effect = higher value
# Sequence of Bile acid receptor (Homo sapiens) (Q96RI1 whole entry, looked up): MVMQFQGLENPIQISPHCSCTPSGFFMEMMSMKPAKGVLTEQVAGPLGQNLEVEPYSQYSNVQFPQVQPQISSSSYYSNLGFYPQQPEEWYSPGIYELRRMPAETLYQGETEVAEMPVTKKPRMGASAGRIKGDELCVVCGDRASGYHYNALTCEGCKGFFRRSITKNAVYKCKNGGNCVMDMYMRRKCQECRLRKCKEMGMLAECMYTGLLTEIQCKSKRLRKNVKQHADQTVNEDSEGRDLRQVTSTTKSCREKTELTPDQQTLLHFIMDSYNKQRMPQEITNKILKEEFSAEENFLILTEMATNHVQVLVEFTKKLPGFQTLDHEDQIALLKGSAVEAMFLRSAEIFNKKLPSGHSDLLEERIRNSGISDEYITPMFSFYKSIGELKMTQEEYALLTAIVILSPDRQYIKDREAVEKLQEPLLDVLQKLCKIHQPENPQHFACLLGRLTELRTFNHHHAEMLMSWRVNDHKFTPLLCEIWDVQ
# How it was run: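 FXR-UAS-bla HEK293T, 10% dialyzed FBS; cpds up to 92 uM titration, 16 h 37 C; CCF4 dye 2 h RT; fluorescence. Normalized to chenodeoxycholic acid 100 uM (100%) and DMSO (0%); Hill fit gives EC50, efficacy.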
# [20] = target: Peroxisome proliferator-activated receptor gamma (Homo sapiens) (UniProt P37231); experiment: qHTS assay for small molecule agonists of peroxisome proliferator-activated receptor gamma signaling (AID 588536; active means well fitted curve in the direction sought with a large enough effect in the signal ratio, with a control signal flat, not every such curve was filed as active; the % refers to the signal ratio); conditions: HEK293 PPARg-UAS-bla, beta-lactamase ratio, 16 h; series mostly up to 76.7 µM
# How it was run: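 PPAR-gamma-UAS-bla HEK293 cells in medium with 1% charcoal/dextran-treated FBS were exposed to compounds for 16 h at 37 C. Beta-lactamase activity was read with CCF4 substrate (405 nm excitation, 460/530 nm emission).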
# [21] = target: Cytochrome P450 3A4 (Homo sapiens) (UniProt P08684); experiment: qHTS Assay for Activators of Cytochrome P450 3A4 (AID 885; active means well fitted curve in the direction sought with a large enough effect; an effect the other way counts as inactive or inconclusive; further: nearly all actives have a fitted effect of over 65% in size); conditions: recombinant CYP3A4, Luciferin-PPXE luminescence, 60 min; series mostly up to 57.1 µM
# Sequence of Cytochrome P450 3A4 (Homo sapiens) (P08684 whole entry, looked up): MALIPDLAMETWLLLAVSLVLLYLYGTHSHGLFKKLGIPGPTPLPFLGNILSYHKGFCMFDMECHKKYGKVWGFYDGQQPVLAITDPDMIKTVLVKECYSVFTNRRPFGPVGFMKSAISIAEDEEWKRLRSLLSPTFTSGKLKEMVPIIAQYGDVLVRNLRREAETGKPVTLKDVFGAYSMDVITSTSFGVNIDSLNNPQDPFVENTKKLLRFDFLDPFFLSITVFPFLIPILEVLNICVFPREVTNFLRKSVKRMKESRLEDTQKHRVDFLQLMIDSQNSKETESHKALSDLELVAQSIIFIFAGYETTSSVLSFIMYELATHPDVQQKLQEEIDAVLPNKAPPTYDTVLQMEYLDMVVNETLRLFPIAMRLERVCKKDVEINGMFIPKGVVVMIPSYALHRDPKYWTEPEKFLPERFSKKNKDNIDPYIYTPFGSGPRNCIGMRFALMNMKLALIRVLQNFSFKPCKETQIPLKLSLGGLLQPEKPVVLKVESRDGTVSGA
# How it was run: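 20nM CYP3A4 + 25uM Luciferin-PPXE (=KM), 200mM KPO4; cpd 10 min RT; NADPH regen, 60 min RT; stop w/ detection buffer, 20 min; luminescence. Normalized to 57 uM ketoconazole.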
# [22] = target: Peroxisome proliferator-activated receptor delta (Homo sapiens) (UniProt Q03181); experiment: qHTS assay for small molecule agonists of peroxisome proliferator-activated receptor delta signaling (AID 588534); conditions: HEK293T PPARdelta-UAS-bla, beta-lactamase ratio, 18 h; series mostly up to 76.7 µM
# How it was run: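 Reporter cells were plated and held 5 hrs at 37 C before compounds were added. After 18 hrs at 37 C, CCF4 dye was loaded for 2 hrs at RT and fluorescence measured.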
# [23] = qHTS assay for small molecule agonists of the antioxidant response element (ARE) signaling pathway (AID 651741; active means well fitted activation curve with a large enough effect in the signal ratio; the % refers to the signal ratio); conditions: HepG2 ARE-bla reporter, beta-lactamase FRET ratio, 16 h; series mostly up to 96 µM
# How it was run: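 Seeding 2,000 ARE-bla HepG2 cells per well preceded a 5 h incubation at 37 C/5% CO2 and a 16 h compound exposure at 37 C. Beta-lactamase reporter activity was then quantified by fluorescence after 2 h with LiveBLAzer B/G FRET substrate.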
# [24] = target: Cytochrome P450 3A4 (Homo sapiens) (UniProt P08684); experiment: qHTS Assay for Inhibitors and Substrates of Cytochrome P450 3A4 (AID 884; active means well fitted curve in the direction sought with a large enough effect; an effect the other way counts as inactive or inconclusive; further: potency means the concentration at half of the fitted maximal effect; nearly all actives have a fitted effect of over 50% in size); conditions: recombinant CYP3A4, Luciferin-PPXE luminescence; series mostly up to 57.1 µM
# How it was run: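 20 nM human CYP3A4 with 25 uM Luciferin-PPXE (at KM) in 200 mM KPO4, preincubated 10 min with compound; NADPH regeneration started a 60 min RT reaction. Luciferin detected by luminescence, normalized to 57 uM ketoconazole as full inhibition.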
compound,measurement,setting,value
c1ccccc1,max response,[1],-9.22% and -21.5% and 24.9%
same,Potency,[2],inactive
same,Potency,[3],inactive
same,Potency,[4],inactive
CC1(C)CCC(Cc2ccc(Cl)cc2)C1(O)Cn1cncn1 (stereo unspecified),Potency,[5],inactive
same,Potency,[6],inactive
same,outcome,[7],inactive
same,max response,[8],16.6%
same,Potency,[9],inactive
same,max response,[10],-14.2%
same,max response,[11],-14.3% (inactive)
same,activation,[12],-0.913% (inactive)
same,activation,[13],-1.24% (inactive)
same,max response,[14],-1.67% (inactive)
same,Potency,[15],inactive
same,max response,[16],-10.5% (inactive)
same,Potency,[17],inactive
ClC(Cl)Cl,Potency,[18],inactive
CCOC(=O)C(C)Oc1ccc(Oc2nc3ccc(Cl)cc3o2)cc1 (stereo unspecified),activation,[19],-3.02% (inactive)
same,Potency,[20],inactive
CN(C)c1ccc(Cc2ccc(N(C)C)cc2)cc1,Potency,[21],inactive
same,activation,[19],-1.47% (inactive)
same,outcome,[22],inactive
same,Potency,[23],inactive
CC1(C)CC(N=C=O)CC(C)(CN=C=O)C1 (stereo unspecified),Potency,[24],25.1 µM (active)
same,activation,[19],-0.574% (inactive) and 2.35% (inactive)
